Laboratory results taken from PubChem BioAssay AID720597 (Broad Institute, 2013).
Entries with a potency or affinity are not part of this list. Calls of active or inactive are those of the source.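 How the source made its calls: active means fitted half-maximal dose no more than twice the top valid tested dose, for compounds that lower signal; inconclusive means fit invalid, or curve flat with activity between -70 and -30; inactive means potency past limit, curve flat within ±30, or signal increasing.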

molecular target: NAD-dependent protein deacylase sirtuin-5, mitochondrial (Homo sapiens) (UniProt Q9NXA8); test: SIRT5 deacylase inhibitors, dose response, biochemical, fluorescence imaging, cherry-pick, set 6 (AID 720597); settings: Purified SirT5, succinyl-peptide-AMC/trypsin fluorescence; series mostly up to 15 µM;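 further: lower AMC signal can also come from blocking the trypsin step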
Sequence (Q9NXA8 whole entry, looked up): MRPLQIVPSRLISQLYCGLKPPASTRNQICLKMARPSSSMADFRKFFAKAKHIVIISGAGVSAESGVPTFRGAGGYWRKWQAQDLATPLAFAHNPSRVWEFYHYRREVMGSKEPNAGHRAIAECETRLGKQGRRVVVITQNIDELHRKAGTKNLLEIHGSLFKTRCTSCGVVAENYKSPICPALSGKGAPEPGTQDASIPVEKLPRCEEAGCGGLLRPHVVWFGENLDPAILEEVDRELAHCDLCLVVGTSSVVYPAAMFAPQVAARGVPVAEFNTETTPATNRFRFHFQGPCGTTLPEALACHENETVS

outcome, inactive:
CCCC#Cc1ccc([C@@H]2[C@H]3CN(S(=O)(=O)Cc4ccccc4)CCCCN3[C@H]2CO)cc1, CC(=O)N(C)C[C@H]1Oc2ncc(C#CCC3CCCC3)cc2C(=O)N([C@@H](C)CO)C[C@H]1C, CC(C)CC#Cc1ccc2c(c1)O[C@H](CN(C)C(=O)c1cccc(F)c1)[C@@H](C)CN([C@H](C)CO)S2(=O)=O, O=C(NCC[C@@H]1CC[C@H](NC(=O)C2CC2)[C@@H](CO)O1)c1cc(Cl)cc(Cl)c1, C[C@@H]1CN([C@@H](C)CO)C(=O)c2cccc(NC(=O)c3nc4ccccc4s3)c2O[C@H]1CN(C)Cc1ccc(C(F)(F)F)cc1, CO[C@@H]1CN(C)C(=O)c2ccc(NC(=O)Nc3ccccc3)cc2OC[C@@H](C)N(C(C)=O)C[C@H]1C, COc1ccc(S(=O)(=O)N(C)C[C@H]2OCCCC[C@H](C)Oc3ccc(NS(=O)(=O)c4ccc(F)cc4)cc3C(=O)N([C@@H](C)CO)C[C@H]2C)cc1, C[C@H]1CN([C@@H](C)CO)C(=O)c2cc(NC(=O)Nc3ccc(C(F)(F)F)cc3)ccc2O[C@H]1CN(C)S(=O)(=O)c1ccc(Cl)cc1, C[C@@H]1CN([C@@H](C)CO)S(=O)(=O)c2ccc(C#Cc3cccc(F)c3)cc2O[C@H]1CN(C)S(=O)(=O)c1ccccc1F, O=C(CCN1CCCCC1)N[C@@H]1CC[C@H](CC(=O)N2CCC(Cc3ccccc3)CC2)O[C@@H]1CO, CN(C)CC(=O)N1[C@H](CO)[C@@H](c2ccccc2)C12CN(C(=O)C1CCCC1)C2
